Here are results for four molecules from PubChem BioAssay (EPA / NIEHS).

Settings in all cases: mRNA level, 48 h; actives raise or lower the signal
Read-out in test [1]: Lipoprotein lipase (LPL), LPL (gene 4023)
The test is described as follows: LTEA_HepaRG_LPL: Life Technologies and Expression Analysis (LTEA) Assay for Lipoprotein lipase (LPL) using HepaRG (AID 2283515). An outline of the steps: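 Differentiated HepaRG cells, plated 48 h, then exposed 48 h in serum-free induction medium to 8 concentrations (top 100 uM, half-log steps) in 0.5% DMSO, duplicate. LPL mRNA measured by qRT-PCR, normalized to ACTB, GAPDH and POLR2A.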

Read-out in test [2]: MicroRNA 122 (MIR122), gene 406906
The test is described as follows: LTEA_HepaRG_MIR122: Life Technologies and Expression Analysis (LTEA) Assay for MicroRNA 122 (MIR122) using HepaRG (AID 2283516). Further: the transcript read is the microRNA miR-122. An outline of the steps:
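HepaRG plated 48 h, switched to serum-free induction medium, then treated in duplicate for 48 h (100 uM top, half-log steps, 0.5% DMSO vehicle). RNA isolated, qRT-PCR performed, concentration-response fitted both directions relative to DMSO.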

Read-out in test [3]: matrix metalloproteinase-10 (MMP10), MMP10 (gene 4319)
The test is described as follows: LTEA_HepaRG_MMP10: Life Technologies and Expression Analysis (LTEA) Assay for matrix metalloproteinase-10 (MMP10) using HepaRG (AID 2283517). The essentials: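 Differentiated HepaRG cells in serum-free induction medium exposed 48 h in duplicate to 8-point half-log series up to 100 uM in 0.5% DMSO. mRNA quantified by qRT-PCR, normalised to ACTB, GAPDH, POLR2A; bidirectional fit versus DMSO.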

Read-out in test [4]: matrix metalloproteinase-3 (MMP3), MMP3 (gene 4314)
The test is described as follows: LTEA_HepaRG_MMP3: Life Technologies and Expression Analysis (LTEA) Assay for matrix metalloproteinase-3 (MMP3) using HepaRG (AID 2283519). The essentials: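 HepaRG cells (~100,000/well) in serum-free induction medium were dosed in duplicate for 48 h with an 8-point half-log series from 100 uM, 0.5% DMSO. MMP3 mRNA was quantified by Fluidigm TaqMan qRT-PCR, normalized to three housekeeping genes.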

Read-out in test [5]: Protein phosphatase 2A (PPP2R4), PTPA (gene 5524)
The test is described as follows: LTEA_HepaRG_PPP2R4: Life Technologies and Expression Analysis (LTEA) Assay for Protein phosphatase 2A (PPP2R4) using HepaRG (AID 2283522). The essentials: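 Readout is PPP2R4 transcript level by microfluidic qRT-PCR after 48 h chemical treatment of human HepaRG liver cells. Concentrations spanned 100 uM downward in half-log steps; gain or loss of signal was fitted relative to DMSO.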

Read-out in test [6]: Phosphatase and tensin (PTEN), PTEN (gene 5728)
The test is described as follows: LTEA_HepaRG_PTEN: Life Technologies and Expression Analysis (LTEA) Assay for Phosphatase and tensin (PTEN) using HepaRG (AID 2283523). An outline of the steps:
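HepaRG cells, 48 h after plating, exposed in duplicate for 48 h in serum-free induction medium to 8 half-log concentrations up to 100 uM (0.5% DMSO). PTEN mRNA by qRT-PCR, normalized to ACTB, GAPDH, POLR2A; bidirectional fit versus DMSO.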

Read-out in test [7]: solute carrier (SLC22A1), SLC22A1 (gene 6580)
The test is described as follows: LTEA_HepaRG_SLC22A1: Life Technologies and Expression Analysis (LTEA) Assay for solute carrier (SLC22A1) using HepaRG (AID 2283524). An outline of the steps: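 Differentiated human HepaRG cells in serum-free induction medium, exposed 48 h in duplicate to 8-point half-log series from 100 µM top in 0.5% DMSO. SLC22A1 mRNA by TaqMan qRT-PCR normalized to ACTB, GAPDH, POLR2A; bidirectional fit versus DMSO.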

Read-out in test [8]: Pyruvate Dehydrogenase Kinase 4 (PDK4), PDK4 (gene 5166)
The test is described as follows: LTEA_HepaRG_PDK4: Life Technologies and Expression Analysis (LTEA) Assay for Pyruvate Dehydrogenase Kinase 4 (PDK4) using HepaRG (AID 2283525). An outline of the steps:
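HepaRG cells plated 48 h, then switched to serum-free induction medium and exposed in duplicate for 48 h to 8 half-log concentrations from 100 uM in 0.5% DMSO. PDK4 mRNA measured by qRT-PCR, normalized to ACTB, GAPDH and POLR2A; bidirectional fit versus DMSO.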

Read-out in test [9]: NAD(P)H dehydrogenase [quinone] 1 (NQO1), NQO1 (gene 1728)
The test is described as follows: LTEA_HepaRG_NQO1: Life Technologies and Expression Analysis (LTEA) Assay for NAD(P)H dehydrogenase [quinone] 1 (NQO1) using HepaRG (AID 2283526). The essentials:
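HepaRG, 48 h post-plating → serum-free induction medium → test chemical 48 h (duplicate, 100 uM top, half-log x8, 0.5% DMSO) → RNA isolation → qRT-PCR, ACTB/GAPDH/POLR2A normalization; bidirectional curve fit vs DMSO baseline.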

Read-out in test [10]: Nuclear factor erythroid 2-related factor 2 (Homo sapiens) (UniProt Q16236)
The test is described as follows: LTEA_HepaRG_NFE2L2: Life Technologies and Expression Analysis (LTEA) Assay for Nuclear factor erythroid 2-related factor 2 (NFE2L2) Transcription Factor using HepaRG (AID 2283527).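 Further: TaqMan qRT-PCR transcript level normalised to ACTB GAPDH and POLR2A housekeeping genes.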 An outline of the steps:
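Differentiated human HepaRG cells, serum-free induction medium, exposed 48 h in duplicate to eight half-log concentrations up to 100 uM in 0.5% DMSO. NFE2L2 mRNA by Fluidigm TaqMan qRT-PCR, normalised to ACTB, GAPDH, POLR2A; bidirectional change versus DMSO.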

Read-out in test [11]: succinate dehydrogenase complex iron sulfur subunit B (SDHB), SDHB (gene 6390)
The test is described as follows: LTEA_HepaRG_SDHB: Life Technologies and Expression Analysis (LTEA) Assay for succinate dehydrogenase complex iron sulfur subunit B (SDHB) using HepaRG (AID 2283528). An outline of the steps:
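Readout is SDHB transcript level by qRT-PCR, normalised to three housekeeping genes and fitted bidirectionally against 0.5% DMSO vehicle. Human HepaRG cells were treated for 48 h at up to 100 uM.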

Read-out in test [12]: Signal transducer and activator of transcription 3 (Homo sapiens) (UniProt P40763)
The test is described as follows: LTEA_HepaRG_STAT3: Life Technologies and Expression Analysis (LTEA) Assay for Signal transducer and activator of transcription (STAT3) using HepaRG (AID 2283529). The essentials:
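Differentiated HepaRG cells, serum-free induction medium, dosed 48 h in duplicate, 8 half-log concentrations from 100 uM in 0.5% DMSO. STAT3 mRNA by qRT-PCR, normalised to ACTB, GAPDH, POLR2A; bidirectional fit versus DMSO.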

Read-out in test [13]: solute carrier (SLCO1B1), SLCO1B1 (gene 10599)
The test is described as follows: LTEA_HepaRG_SLCO1B1: Life Technologies and Expression Analysis (LTEA) Assay for solute carrier (SLCO1B1) using HepaRG (AID 2283530). An outline of the steps:
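Gain or loss of SLCO1B1 mRNA is fitted against the 0.5% DMSO vehicle in human HepaRG liver cells treated 48 h at up to 100 uM in half-log steps. Expression comes from qRT-PCR normalized to endogenous controls.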

Read-out in test [14]: sulfotransferase 2A1 (SULT2A1), SULT2A1 (gene 6822)
The test is described as follows: LTEA_HepaRG_SULT2A1: Life Technologies and Expression Analysis (LTEA) Assay for sulfotransferase 2A1 (SULT2A1) using HepaRG (AID 2283531). The essentials:
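Cells were plated and cultured 48 h, switched to serum-free induction medium, then dosed in duplicate for 48 h (8 concentrations, max 100 uM). RNA was isolated and SULT2A1 expression measured by qRT-PCR; gain or loss of signal fitted relative to DMSO.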

Read-out in test [15]: Transforming Growth Factor (TGFA), TGFA (gene 7039)
The test is described as follows: LTEA_HepaRG_TGFA: Life Technologies and Expression Analysis (LTEA) Assay for Transforming Growth Factor (TGFA) using HepaRG (AID 2283532). An outline of the steps: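 Differentiated HepaRG cells exposed 48 hours in serum-free induction medium, 0.5% DMSO vehicle, 8-point half-log series from 100 uM, in duplicate. TGFA mRNA by TaqMan qRT-PCR, normalised to ACTB, GAPDH, POLR2A; bidirectional fit versus DMSO.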

Read-out in test [16]: Transforming Growth Factor (TGFB1), TGFB1 (gene 7040)
The test is described as follows: LTEA_HepaRG_TGFB1: Life Technologies and Expression Analysis (LTEA) Assay for Transforming Growth Factor (TGFB1) Transporter using HepaRG (AID 2283533). An outline of the steps:
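Expression change of TGFB1 in human HepaRG cells is measured after a 48 h chemical exposure, up to 100 uM in 0.5% DMSO vehicle. Curves are fitted in both directions relative to the DMSO baseline.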

Read-out in a further test: TIMP1, TIMP1 (gene 7076)
The test is described as follows: LTEA_HepaRG_TIMP1: Life Technologies and Expression Analysis (LTEA) Assay for TIMP1 using HepaRG (AID 2283534).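 Further: TaqMan qRT-PCR signal normalized to ACTB GAPDH and POLR2A housekeeping genes.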 An outline of the steps:
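We dosed human liver HepaRG cultures for 48 hours with up to 100 uM test chemical and measured TIMP1 expression by qRT-PCR. Activity in either direction is fitted relative to the 0.5% DMSO vehicle.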

Read-out in test [17]: Paternally Expressed 10 (PEG10), PEG10 (gene 23089)
The test is described as follows: LTEA_HepaRG_PEG10: Life Technologies and Expression Analysis (LTEA) Assay for Paternally Expressed 10 (PEG10) using HepaRG (AID 2283520). The essentials:
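HepaRG, 48 h post-plating → serum-free induction medium → 48 h chemical exposure (duplicate, 8-pt, max 100 uM, half-log, 0.5% DMSO) → lysis in RLT → TaqMan qRT-PCR for PEG10, ACTB/GAPDH/POLR2A normalisation.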

Read-out in another test: MYC, MYC (gene 4609)
The test is described as follows: LTEA_HepaRG_MYC: Life Technologies and Expression Analysis (LTEA) Assay for MYC using HepaRG (AID 2283518). The essentials:
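Cells are thawed, plated and cultured 48 h, then treated for 48 h with test chemicals (eight half-log concentrations from 100 uM, 0.5% DMSO vehicle). RNA is isolated and MYC expression quantified by qRT-PCR against three housekeeping genes.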

Read-out in test [18]: Nuclear factor NF-kappa-B p105 subunit (Homo sapiens) (UniProt P19838)
The test is described as follows: LTEA_HepaRG_NFKB1: Life Technologies and Expression Analysis (LTEA) Assay for Nuclear Factor Kappa B Subunit 1 (NFKB1) using HepaRG (AID 2283521).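 Further: TaqMan qRT-PCR transcript normalised to ACTB GAPDH and POLR2A housekeeping genes.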 An outline of the steps:
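HepaRG, 48 h exposure; 8-pt half-log series from 100 uM in 0.5% DMSO; duplicates. Readout: NFKB1 mRNA by qRT-PCR (Fluidigm arrays), housekeeping-normalized. Gain/loss fit vs DMSO baseline.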

Structures are written as SMILES. The source made the active and inactive calls. How the source made its calls: active means hit-call score of the fitted dose curve at least 0.9, where 1 is the maximum; inactive means score below 0.9.

Signal transducer and activator of transcription 3 (Homo sapiens), sequence (P40763 whole entry, looked up): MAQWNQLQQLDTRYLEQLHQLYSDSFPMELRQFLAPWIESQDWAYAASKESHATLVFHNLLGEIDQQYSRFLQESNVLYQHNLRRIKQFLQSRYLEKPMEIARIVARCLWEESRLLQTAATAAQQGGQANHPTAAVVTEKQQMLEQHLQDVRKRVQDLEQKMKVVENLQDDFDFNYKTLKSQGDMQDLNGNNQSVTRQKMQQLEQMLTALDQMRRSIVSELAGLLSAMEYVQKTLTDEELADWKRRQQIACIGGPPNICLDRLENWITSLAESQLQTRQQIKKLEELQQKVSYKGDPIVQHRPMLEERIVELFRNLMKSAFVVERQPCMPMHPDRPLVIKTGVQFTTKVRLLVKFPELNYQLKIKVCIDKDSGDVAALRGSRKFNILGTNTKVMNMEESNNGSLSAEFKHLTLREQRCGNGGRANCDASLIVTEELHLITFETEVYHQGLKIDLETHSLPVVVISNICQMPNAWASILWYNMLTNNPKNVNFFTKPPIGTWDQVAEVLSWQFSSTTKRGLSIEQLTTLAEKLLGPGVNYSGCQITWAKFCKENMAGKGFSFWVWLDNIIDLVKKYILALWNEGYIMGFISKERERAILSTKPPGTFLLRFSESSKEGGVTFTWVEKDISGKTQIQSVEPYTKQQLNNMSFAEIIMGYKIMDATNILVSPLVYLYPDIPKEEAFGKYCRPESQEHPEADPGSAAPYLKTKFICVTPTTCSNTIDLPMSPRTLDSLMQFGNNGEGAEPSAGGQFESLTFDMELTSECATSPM
Nuclear factor erythroid 2-related factor 2 (Homo sapiens), sequence (Q16236 whole entry, looked up): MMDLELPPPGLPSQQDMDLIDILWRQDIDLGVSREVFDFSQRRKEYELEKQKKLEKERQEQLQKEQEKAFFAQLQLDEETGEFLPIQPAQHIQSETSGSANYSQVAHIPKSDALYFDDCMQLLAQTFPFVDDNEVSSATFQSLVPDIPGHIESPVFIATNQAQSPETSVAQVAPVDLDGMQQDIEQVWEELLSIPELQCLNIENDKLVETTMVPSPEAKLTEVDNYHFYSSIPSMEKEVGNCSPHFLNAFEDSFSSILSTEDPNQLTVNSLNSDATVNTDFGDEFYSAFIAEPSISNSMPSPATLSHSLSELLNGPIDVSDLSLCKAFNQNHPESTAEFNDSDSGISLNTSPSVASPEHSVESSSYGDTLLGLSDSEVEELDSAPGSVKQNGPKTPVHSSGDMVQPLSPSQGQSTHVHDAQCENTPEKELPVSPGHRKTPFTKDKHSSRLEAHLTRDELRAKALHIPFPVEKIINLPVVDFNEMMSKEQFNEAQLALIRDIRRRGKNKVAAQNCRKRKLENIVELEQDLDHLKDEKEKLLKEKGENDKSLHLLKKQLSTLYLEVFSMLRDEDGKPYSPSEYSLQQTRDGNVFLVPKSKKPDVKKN
Nuclear factor NF-kappa-B p105 subunit (Homo sapiens), sequence (P19838 whole entry, looked up): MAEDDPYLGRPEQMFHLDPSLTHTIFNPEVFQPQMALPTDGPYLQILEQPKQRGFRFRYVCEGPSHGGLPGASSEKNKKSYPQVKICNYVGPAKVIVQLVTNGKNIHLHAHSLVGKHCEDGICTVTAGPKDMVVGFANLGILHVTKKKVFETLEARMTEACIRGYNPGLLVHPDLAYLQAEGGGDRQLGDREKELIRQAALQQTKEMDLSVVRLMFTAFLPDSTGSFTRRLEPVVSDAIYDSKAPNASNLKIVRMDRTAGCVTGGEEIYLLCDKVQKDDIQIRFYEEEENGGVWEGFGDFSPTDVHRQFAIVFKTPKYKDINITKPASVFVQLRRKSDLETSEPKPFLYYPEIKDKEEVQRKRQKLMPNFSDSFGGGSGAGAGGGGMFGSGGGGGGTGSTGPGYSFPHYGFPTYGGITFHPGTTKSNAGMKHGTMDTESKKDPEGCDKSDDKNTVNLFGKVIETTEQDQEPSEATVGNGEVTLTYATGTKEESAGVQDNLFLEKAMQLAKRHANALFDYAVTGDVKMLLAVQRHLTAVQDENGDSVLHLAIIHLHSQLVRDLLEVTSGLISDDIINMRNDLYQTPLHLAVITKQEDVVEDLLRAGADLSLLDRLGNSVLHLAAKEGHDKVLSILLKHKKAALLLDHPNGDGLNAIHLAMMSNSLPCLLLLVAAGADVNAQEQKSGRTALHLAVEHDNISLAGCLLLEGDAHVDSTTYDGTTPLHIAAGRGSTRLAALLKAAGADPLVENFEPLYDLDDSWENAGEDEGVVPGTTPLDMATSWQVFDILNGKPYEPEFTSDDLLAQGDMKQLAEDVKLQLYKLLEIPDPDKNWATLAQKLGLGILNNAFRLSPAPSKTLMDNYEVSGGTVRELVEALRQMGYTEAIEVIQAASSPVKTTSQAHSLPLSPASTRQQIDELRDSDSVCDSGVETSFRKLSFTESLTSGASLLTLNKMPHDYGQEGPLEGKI

As to `CO[C@H]1/C=C/O[C@@]2(C)Oc3c(C)c(O)c4c(O)c(c(/C=N/N5CCN(C)CC5)c(O)c4c3C2=O)NC(=O)/C(C)=C\C=C\[C@H](C)[C@H](O)[C@@H](C)[C@@H](O)[C@@H](C)[C@H](OC(C)=O)[C@@H]1C`, the outcome in [1], in test [2], in test [3], in test [4], in [5] and in test [6] was inactive. For the same molecule, the molecule was classed as inactive in test [7], in [8], in test [9], in test [10], in [11] and in test [13]. The outcome was “inactive” in [14]; “inactive” in test [15]; “inactive” in test [16]; “inactive” with TIMP1, TIMP1 (gene 7076). In test [12], the AC50 was 7.81 µM (active).
Regarding `CC1=CC(=O)/C(=C(/C)O)C(=O)O1`, the call in [1], in test [2], in test [3], in [17], in [5] and in test [7] was inactive. For the same molecule, the molecule was called inactive in [9], in test [10], in test [11], in test [12], in [13] and in test [14]. The outcome was “inactive” in [15]; “inactive” in test [16]; “inactive” with TIMP1, TIMP1 (gene 7076).
`CCCCCCCCOC(=O)c1cc(O)c(O)c(O)c1`: the result in [1], in [2], in test [3], in test [4], in [17] and in test [5] was inactive. The result in test [7], in test [9], in test [10], in test [11], in test [13] and in test [14] was inactive. Also, the outcome in test [15] is “inactive”; in [16], “inactive”; with TIMP1, TIMP1 (gene 7076) it was “inactive”.
For the molecule `O=c1[nH]sc2ccccc12`, the outcome in [1] was “inactive”; in test [2] it was “inactive”; in test [3], “inactive”; in the test with MYC, MYC (gene 4609), “inactive”; in test [17], “inactive”; in [18], “inactive”. Moreover, the molecule was classed as inactive in [5], in test [6], in [7], in test [9], in test [10] and in test [11]. For the same molecule, the outcome was “inactive” in test [12]; “inactive” in test [13]; “inactive” in [14]; “inactive” in test [15]; “inactive” in [16]; “inactive” with TIMP1, TIMP1 (gene 7076).
